Laboratory results as given in PubChem BioAssay (NCATS).
Starred links: 1 amine or outer side, 2 acyl side, 3 side chain; linkers in the order of their positions; H or OH if unused. Positions of bridges follow the written chain, without caps; N, C: chain ends. Non-standard residues stand in square brackets, D forms with d. Residues, ends and D or L forms follow the SMILES beside them. Chains are numbered I, II in the order given. Actinocin(9to1) = Cc1c2oc3c(C)ccc(C(=O)[*:1])c3nc-2c(C(=O)[*:2])c(N)c1=O; NMeV = CN[CH](C(=O)O)C(C)C; Sar = CNCC(=O)O

experiment: qHTS profiling of the MIPE4 collection as inhibitors of Plasmodium falciparum (3D7) proliferation (AID 743344);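 note: scaled between DMSO vehicle wells and 0.29 µM artemisinin as full inhibition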; conditions: P. falciparum 3D7 in erythrocytes, SYBR Green DNA fluorescence, 72 h; at 28.5 µM unless noted
In short: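 Erythrocytes infected with P. falciparum (0.3% parasitemia, 2.5% hematocrit) incubated with compounds 72 h at 37 C, 5% CO2. Lysis with saponin/Triton buffer containing SYBR Green I, overnight at room temperature in the dark; DNA fluorescence (485/535 nm) normalised to 0.29 uM artemisinin and DMSO.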

| SMILES | parasite growth, % of DMSO control |
| --- | --- |
| COc1cc2c(cc1OC)[C@@H]1C(=O)c3ccc4c(c3O[C@@H]1CO2)C=CC(C)(C)O4 | 45.9% |
| Cn1c(Nc2ccc(C(F)(F)F)cc2)nc2cc(Oc3ccnc(-c4ncc(C(F)(F)F)[nH]4)c3)ccc21 | 7.02% |
| C#CCC(Cc1cnc2nc(N)nc(N)c2n1)c1ccc(C(=O)N[C@@H](CCC(=O)O)C(=O)O)cc1 (stereo not given in full) | 21.7% |
| Cc1ccccc1C(=O)Nc1ccc(C(=O)N2CCCC(O)c3cc(Cl)ccc32)c(C)c1 (stereo not given) | 22.8% |
| NC(=O)c1ncn([C@@H]2O[C@H](CO)[C@@H](O)[C@@H]2O)c1N | 96.5% |
| CN[C@H](CC(C)C)C(=O)N[C@H]1C(=O)N[C@@H](CC(N)=O)C(=O)N[C@@H]2C(=O)N[C@H]3C(=O)N[C@H](C(=O)N[C@H](C(=O)O)c4cc(O)cc(O)c4-c4cc3ccc4O)[C@H](O)c3ccc(c(Cl)c3)Oc3cc2cc(c3O[C@@H]2O[C@H](CO)[C@@H](O)[C@H](O)[C@@H]2O[C@H]2C[C@](C)(N)[C@H](O)[C@H](C)O2)Oc2ccc(cc2Cl)[C@H]1O | 387% |
| COc1ccc2cc([S+]([O-])Cc3ncc(C)c(OC)c3C)nc2c1 | 32.2% |
| O=C(O)CCCCC(CCSCc1ccccc1)SCc1ccccc1 (stereo not given) | 76.2% |
| OC[C@H]1OC(O)C[C@@H](O)[C@H]1O (stereo not given in full) | 96.9% |
| N[C@H]1CN(c2c(F)cc3c(=O)c(C(=O)O)cn(C4C[C@@H]4F)c3c2Cl)CC12CC2 (stereo not given in full) | 20.3% |
| Cc1c2oc3c(C)ccc(C(=O)NC4C(=O)NC(C(C)C)C(=O)N5CCCC5C(=O)N(C)CC(=O)N(C)C(C(C)C)C(=O)OC4C)c3nc-2c(C(=O)NC2C(=O)NC(C(C)C)C(=O)N3CCCC3C(=O)N(C)CC(=O)N(C)C(C(C)C)C(=O)OC2C)c(N)c1=O (stereo not given) (I: TVP[Sar][NMeV] / II: TVP[Sar][NMeV]; ester I:1-I:C, II:1-II:C; linker I:N-II:N via Actinocin(9to1); configuration not given here) | 3.86% |
| CN(C)c1ccc2cc(C(=O)N[C@@H](CCCN=C(N)CCl)C(=O)NCc3ccccc3)ccc2c1 | 5.85% |
| Cc1cc(O)c2c(c1)C(=O)c1cccc(O)c1C2=O | 91.5% |
| Cc1onc(-c2ccccc2)c1C(=O)N[C@@H]1C(=O)N2[C@@H](C(=O)O)C(C)(C)S[C@@H]12 | 92.7% |
| COC(=O)C1C2CC3c4[nH]c5cc(OC)ccc5c4CCN3CC2CC(OC(=O)c2cc(OC)c(OC)c(OC)c2)C1OC (stereo not given) | 10.2% |
| CCCCCCCN(CC)CCCC(O)c1ccc(NS(C)(=O)=O)cc1 (stereo not given) | 58.8% |
| COc1cc(C)c(Sc2cnc(NC(=O)c3ccc(CNC(C)C(C)(C)C)cc3)s2)cc1C(=O)N1CCN(C(C)=O)CC1 (stereo not given) | 7.09% |
| CC1=C(C(=O)Nc2cc3cn[nH]c3cc2F)C(c2ccc(Cl)cc2F)N=C(c2ccnc(Cl)c2)N1 (stereo not given) | 13.2% |
| COc1cc(C=CC(=O)CC(=O)C=Cc2ccc(O)c(OC)c2)ccc1O | 4.86% [at 57.5 µM] |
| COc1cc(C)c(C=CC(C)=CC=CC(C)=CC(=O)O)c(C)c1C | 85.8% |
| c1ccc2c(Oc3nc(Nc4ccc(N5CCOCC5)cc4)c4ncn(C5CCCCC5)c4n3)cccc2c1 | 6.5% |
| O=C(O)CCCCCC(=O)NN=C1CCCC1 | 101% |
| C[C@]12CC[C@@H]3c4ccc(O)cc4CC[C@H]3[C@H]1CC[C@H]2O | 65.8% |
| Nc1ccn(C2CO[C@H](CO)O2)c(=O)n1 (stereo not given in full) | 95.7% |
| OC[C@@H](O)[C@@H](O)[C@H](O)[C@@H](O)CO | 100% |
| C[C@H](O)[C@@H]1C(=O)N2C(C(=O)O)=C(S[C@@H]3CN[C@H](CNS(N)(=O)=O)C3)[C@@H](C)[C@@H]12 | 107% |
| O=C(C[C@@H]1CC=CCCC(=O)O[C@H](c2ccccc2)CNC1=O)NCc1ccc(Cl)cc1 | 62.4% |
| CCCCCCCCCCCCCCCC(=O)OC[C@@H](NC(=O)C(Cl)Cl)[C@H](O)c1ccc([N+](=O)[O-])cc1 | 101% |
| Cc1cnn(C)c1C(=O)Nc1cc(Nc2ccc3c(C=Cc4ccccn4)n[nH]c3c2)ccc1F | 4.63% |
| CC(C(C)N1CC(=O)NC(=O)C1)N1CC(=O)NC(=O)C1 (stereo not given) | 88.4% |
